# Test results reported in the supplement of paper PMC4466140.
# How the values were obtained:
# Assay in all cases: SPOT peptide array binding signal intensity (averaged, normalized) (arbitrary units (background-subtracted, floor 0; scale differs between SH3 domains)); higher = stronger binding of the SH3 domain to the peptide
# [1] = biological target: CaNbp2
# How it was run: (§1)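 Four yeast species supplied the SH3 domains, which were expressed as GST fusions in E. coli BL21(DE3) and purified on glutathione Sepharose. Incubation with cellulose membranes carrying synthetic 15-mer peptides, cysteines exchanged for serines, ran overnight at 4°C at 10 μg/ml in TBS-based blocking buffer. Binding signal is reported as normalized, background-subtracted spot intensity averaged over replicates, in arbitrary units not shared between domains.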
# [2] = biological target: CaRvs167
# How it was run: as §1
# [3] = biological target: CaRvs167-3
# How it was run: as §1
# [4] = biological target: CaSho1
# How it was run: as §1
# [5] = biological target: CaSla1-D1-D2
# How it was run: as §1
# [6] = biological target: CaSla1-D3
# How it was run: as §1
# [7] = biological target: ScAbp1
# How it was run: as §1
# [8] = biological target: ScBbc1
# How it was run: as §1
# [9] = biological target: ScBem1-D1
# How it was run: as §1
# [10] = biological target: ScBzz1-D1
# How it was run: as §1
# [11] = biological target: ScBzz1-D2
# How it was run: as §1
# [12] = biological target: ScCyk3
# How it was run: as §1
# [13] = biological target: ScFus1
# How it was run: as §1
# [14] = biological target: ScHof1
# How it was run: as §1
# [15] = biological target: ScHse1
# How it was run: as §1
# [16] = biological target: ScLsb1
# How it was run: as §1
# [17] = biological target: ScLsb2
# How it was run: as §1
# [18] = biological target: ScLsb3
# How it was run: as §1
# [19] = biological target: ScLsb4
# How it was run: as §1
# [20] = biological target: ScMyo3
# How it was run: as §1
# [21] = biological target: ScMyo5
# How it was run: as §1
# [22] = biological target: ScNbp2
# How it was run: as §1
# [23] = biological target: ScPex13
# How it was run: as §1
# [24] = biological target: ScRvs167
# How it was run: as §1
# [25] = biological target: ScSho1
# How it was run: as §1
# [26] = biological target: ScSla1-D1-D2
# How it was run: as §1
# [27] = biological target: ScSla1-D3
# How it was run: as §1
# [28] = biological target: SpAbp1-D1
# How it was run: as §1
# [29] = biological target: SpBbc1
# How it was run: as §1
# [30] = biological target: SpBzz1-D1
# How it was run: as §1
# [31] = biological target: SpBzz1-D2
# How it was run: as §1
# [32] = biological target: SpCyk3
# How it was run: as §1
# [33] = biological target: SpHof1
# How it was run: as §1
# [34] = biological target: SpHof1-2
# How it was run: as §1
# [35] = biological target: SpHof1-3
# How it was run: as §1
# [36] = biological target: SpHse1
# How it was run: as §1
# [37] = biological target: SpLsb1
# How it was run: as §1
# [38] = biological target: SpLsb4
# How it was run: as §1
# [39] = biological target: SpMyo1
# How it was run: as §1
# [40] = biological target: SpNbp2
# How it was run: as §1
# [41] = biological target: SpPex13
# How it was run: as §1
# [42] = biological target: SpRvs167
# How it was run: as §1
# [43] = biological target: SpSla1-D1-D2
# How it was run: as §1
# [44] = biological target: SpSla1-D3
# How it was run: as §1
# [45] = biological target: AgAbp1
# How it was run: as §1
# [46] = biological target: AgBbc1
# How it was run: as §1
# [47] = biological target: AgBem1-D1
# How it was run: as §1
# [48] = biological target: AgBzz1-D1
# How it was run: as §1
# [49] = biological target: AgBzz1-D2
# How it was run: as §1
# [50] = biological target: AgCyk3
# How it was run: as §1
# [51] = biological target: AgFus1
# How it was run: as §1
# [52] = biological target: AgHof1
# How it was run: as §1
# [53] = biological target: AgHse1
# How it was run: as §1
# [54] = biological target: AgLsb1
# How it was run: as §1
# [55] = biological target: AgLsb4
# How it was run: as §1
# [56] = biological target: AgMyo5
# How it was run: as §1
# [57] = biological target: AgNbp2
# How it was run: as §1
# [58] = biological target: AgRvs167
# How it was run: as §1
# [59] = biological target: AgSho1
# How it was run: as §1
# [60] = biological target: AgSla1-D1-D2
# How it was run: as §1
# [61] = biological target: AgSla1-D3
# How it was run: as §1
# [62] = biological target: CaAbp1-D1
# How it was run: as §1
# [63] = biological target: CaAbp1-D2
# How it was run: as §1
# [64] = biological target: CaBbc1
# How it was run: as §1
# [65] = biological target: CaBem1-D1
# How it was run: as §1
# [66] = biological target: CaBzz1-D1
# How it was run: as §1
# [67] = biological target: CaBzz1-D2
# How it was run: as §1
# [68] = biological target: CaCyk3
# How it was run: as §1
# [69] = biological target: CaFus1
# How it was run: as §1
# [70] = biological target: CaHof1
# How it was run: as §1
# [71] = biological target: CaHse1
# How it was run: as §1
# [72] = biological target: CaLsb1
# How it was run: as §1
# [73] = biological target: CaLsb4
# How it was run: as §1
# [74] = biological target: CaMyo5
# How it was run: as §1
binder,measurement,setting,value
FYNRTAFQLPGDARV,SPOT peptide array binding signal intensity,[1],22
same,SPOT peptide array binding signal intensity,[2],≤ 0
same,SPOT peptide array binding signal intensity,[3],3.5
same,SPOT peptide array binding signal intensity,[4],11.5
same,SPOT peptide array binding signal intensity,[5],≤ 0
same,SPOT peptide array binding signal intensity,[6],≤ 0
same,SPOT peptide array binding signal intensity,[7],2.5
same,SPOT peptide array binding signal intensity,[8],3.5
same,SPOT peptide array binding signal intensity,[9],0.5
same,SPOT peptide array binding signal intensity,[10],22
same,SPOT peptide array binding signal intensity,[11],36
same,SPOT peptide array binding signal intensity,[12],20
same,SPOT peptide array binding signal intensity,[13],≤ 0
same,SPOT peptide array binding signal intensity,[14],≤ 0
same,SPOT peptide array binding signal intensity,[15],61.5
same,SPOT peptide array binding signal intensity,[16],554
same,SPOT peptide array binding signal intensity,[17],843
same,SPOT peptide array binding signal intensity,[18],≤ 0
same,SPOT peptide array binding signal intensity,[19],≤ 0
same,SPOT peptide array binding signal intensity,[20],40
same,SPOT peptide array binding signal intensity,[21],12.5
same,SPOT peptide array binding signal intensity,[22],≤ 0
same,SPOT peptide array binding signal intensity,[23],≤ 0
same,SPOT peptide array binding signal intensity,[24],≤ 0
same,SPOT peptide array binding signal intensity,[25],1
same,SPOT peptide array binding signal intensity,[26],≤ 0
same,SPOT peptide array binding signal intensity,[27],1
same,SPOT peptide array binding signal intensity,[28],≤ 0
same,SPOT peptide array binding signal intensity,[29],0.5
same,SPOT peptide array binding signal intensity,[30],86
same,SPOT peptide array binding signal intensity,[31],≤ 0
same,SPOT peptide array binding signal intensity,[32],2
same,SPOT peptide array binding signal intensity,[33],4
same,SPOT peptide array binding signal intensity,[34],1.5
same,SPOT peptide array binding signal intensity,[35],22.5
same,SPOT peptide array binding signal intensity,[36],21.5
same,SPOT peptide array binding signal intensity,[37],216
same,SPOT peptide array binding signal intensity,[38],≤ 0
same,SPOT peptide array binding signal intensity,[39],17.5
same,SPOT peptide array binding signal intensity,[40],2.5
same,SPOT peptide array binding signal intensity,[41],2
same,SPOT peptide array binding signal intensity,[42],≤ 0
same,SPOT peptide array binding signal intensity,[43],≤ 0
same,SPOT peptide array binding signal intensity,[44],0.5
LLLLFVPDSPYDPAI,SPOT peptide array binding signal intensity,[45],1
same,SPOT peptide array binding signal intensity,[46],0.75
same,SPOT peptide array binding signal intensity,[47],27
same,SPOT peptide array binding signal intensity,[48],17.5
same,SPOT peptide array binding signal intensity,[49],20.5
same,SPOT peptide array binding signal intensity,[50],3
same,SPOT peptide array binding signal intensity,[51],2370
same,SPOT peptide array binding signal intensity,[52],2.25
same,SPOT peptide array binding signal intensity,[53],277
same,SPOT peptide array binding signal intensity,[54],≤ 0
same,SPOT peptide array binding signal intensity,[55],636
same,SPOT peptide array binding signal intensity,[56],1
same,SPOT peptide array binding signal intensity,[57],63
same,SPOT peptide array binding signal intensity,[58],1.67
same,SPOT peptide array binding signal intensity,[59],212
same,SPOT peptide array binding signal intensity,[60],≤ 0
same,SPOT peptide array binding signal intensity,[61],0.5
same,SPOT peptide array binding signal intensity,[62],11
same,SPOT peptide array binding signal intensity,[63],1
same,SPOT peptide array binding signal intensity,[64],≤ 0
same,SPOT peptide array binding signal intensity,[65],≤ 0
same,SPOT peptide array binding signal intensity,[66],43.5
same,SPOT peptide array binding signal intensity,[67],19.5
same,SPOT peptide array binding signal intensity,[68],1
same,SPOT peptide array binding signal intensity,[69],5080
same,SPOT peptide array binding signal intensity,[70],66.8
same,SPOT peptide array binding signal intensity,[71],92
same,SPOT peptide array binding signal intensity,[72],1.5
same,SPOT peptide array binding signal intensity,[73],≤ 0
same,SPOT peptide array binding signal intensity,[74],6.25
same,SPOT peptide array binding signal intensity,[1],264
same,SPOT peptide array binding signal intensity,[2],15.8
same,SPOT peptide array binding signal intensity,[3],3.5
same,SPOT peptide array binding signal intensity,[4],611
same,SPOT peptide array binding signal intensity,[5],6.5
same,SPOT peptide array binding signal intensity,[6],11.5
same,SPOT peptide array binding signal intensity,[7],≤ 0
same,SPOT peptide array binding signal intensity,[8],0.25
same,SPOT peptide array binding signal intensity,[9],7
same,SPOT peptide array binding signal intensity,[10],31
same,SPOT peptide array binding signal intensity,[11],7
same,SPOT peptide array binding signal intensity,[12],37
same,SPOT peptide array binding signal intensity,[13],1060
same,SPOT peptide array binding signal intensity,[14],2.25
same,SPOT peptide array binding signal intensity,[15],662
same,SPOT peptide array binding signal intensity,[16],≤ 0
same,SPOT peptide array binding signal intensity,[17],≤ 0
same,SPOT peptide array binding signal intensity,[18],≤ 0
same,SPOT peptide array binding signal intensity,[19],1
same,SPOT peptide array binding signal intensity,[20],≤ 0
same,SPOT peptide array binding signal intensity,[21],≤ 0
same,SPOT peptide array binding signal intensity,[22],74
same,SPOT peptide array binding signal intensity,[23],0.25
same,SPOT peptide array binding signal intensity,[24],0.333
same,SPOT peptide array binding signal intensity,[25],1530
same,SPOT peptide array binding signal intensity,[26],≤ 0
same,SPOT peptide array binding signal intensity,[27],27.5
same,SPOT peptide array binding signal intensity,[28],1
same,SPOT peptide array binding signal intensity,[29],≤ 0
same,SPOT peptide array binding signal intensity,[30],26
same,SPOT peptide array binding signal intensity,[31],1.5
same,SPOT peptide array binding signal intensity,[32],25
same,SPOT peptide array binding signal intensity,[33],6.25
same,SPOT peptide array binding signal intensity,[34],5.5
same,SPOT peptide array binding signal intensity,[35],85.5
same,SPOT peptide array binding signal intensity,[36],1440
same,SPOT peptide array binding signal intensity,[37],≤ 0
same,SPOT peptide array binding signal intensity,[38],2
same,SPOT peptide array binding signal intensity,[39],3
same,SPOT peptide array binding signal intensity,[40],195
same,SPOT peptide array binding signal intensity,[41],20
same,SPOT peptide array binding signal intensity,[42],≤ 0
same,SPOT peptide array binding signal intensity,[43],3
same,SPOT peptide array binding signal intensity,[44],1
